Inconclusive results are not listed. The source made the active and inactive calls. Rule for the calls: active = hit-call score of the fitted dose curve at least 0.9, where 1 is the maximum; inconclusive = response in the unintended direction; inactive = score below 0.9.

The assay is described as follows: Tanguay_ZF_120hpf_PE_legacy: (Legacy) Oregon State University Tanguay Lab 120 Hour Post-fertilization zebrafish Assay for Pericardial Edema (AID 2283640).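 For AC50: potency for increased incidence of pericardial edema versus DMSO baseline.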 On the procedure:
Tanguay_ZF_120hpf_legacy is a whole embryo, multiplexed endpoint assay using zebrafish larvae exposed for 120 hours post fertilization on a 96-well plate.Tanguay_ZF_120hpf_PE_legacy is one of one assay component(s) measured or calculated from the Tanguay_ZF_120hpf_legacy assay. It is designed to make measurements of zebrafish development as detected with brightfield microscopy of developing zebrafish embryos.Data from the assay component Tanguay_ZF_120hpf_PE_legacy was analyzed into 1 assay endpoints. This assay endpoint, Tanguay_ZF_120hpf_PE_legacy, was analyzed in the positive analysis fitting direction relative to DMSO as the negative control and baseline of activity. Using a type of morphology reporter, gain-of-signal activity can be used to understand changes in developmentals as they relate to the whole embryo. To generalize the intended target to other relatable targets, this assay endpoint is annotated to the zebrafish development intended target family, where the subfamily is embryonic morphogenesis.
Zebrafish husbandry: Tropical 5D wild-type adult zebrafish were housed in at an approximate density of 1000 per 100 gallon tank at the Sinnhuber Aquatic Research Laboratory, Oregon State University, Corvallis, OR. Each tank was kept at standard laboratory conditions of 28C on a 14-h light/10-h dark photoperiod in fish water consisting of reverse osmosis water supplemented with a commercially available salt (Instant Ocean). Spawning funnels were placed into the tanks the night prior, and embryos were collected and staged. […] Ten microliters of each row of dilution plate 2 was added to 2 exposure plates. The final DMSO concentration used was 0.64% (vol/vol). Thirty-two embryos were also exposed to 5uM trimethyltin chloride (positive control). Plates were sealed to prevent evaporation and foil covered to reduce light exposure and kept in a 28C incubator. Embryos were statically exposed until 120 hpf. At 24 hpf, embryos were assessed for photomotor response using a custom photomotor response analysis tool (PRAT) and for developmental toxicity endpoints (MO24: mortality at 24 hpf, DP: developmental progression, SM: spontaneous movement, and NC: notochord distortion). At 120 hpf, locomotor activity was measured using Viewpoint Zebralab and assessed for 18 endpoints. Zebrafish acquisition and analysis program (ZAAP), a custom program designed to inventory, acquire, and manage zebrafish data, was used to collect developmental endpoints as either present or absent (i.e., binary responses were recorded). If mortality occurred for an embryo (at either 24 or 120 hpf), the non-mortality endpoints were not measured.
What is called AC50 is the concentration giving half of the maximal activity seen. Turning to `Cc1c2ccccc2c(C)c2c1ccc1ccccc12`, the AC50 was 4.18 µM (active). As for `CC(C)(C)c1csc(-c2cc3cc(OCc4ccccc4CC(=O)O)ccc3o2)n1`, the result was inactive. With `OCCO`, the outcome was inactive. The same measure, in the same setting: the value for `C[C@]12CC[C@@H]3c4ccc(O)cc4CC[C@H]3[C@@H]1CCC2=O` was “inactive”. Same read-out and setting: the value for `Cc1ccc2oc(CN(Cc3ccccc3)C(=O)Nc3c(F)cc(F)cc3F)c(-c3ccc(Cl)cc3)c2c1` was “inactive”; that for `CCN(Cc1cccc(S(=O)(=O)O)c1)c1ccc(C(=C2C=CC(=[N+](CC)Cc3cccc(S(=O)(=O)O)c3)C=C2)c2ccccc2S(=O)(=O)[O-])cc1` was “inactive”. In the case of `CCCCOC(=O)c1ccc(O)cc1`, the AC50 is 35.5 µM (active). Take `O=c1ccc2ccccc2o1`: the outcome was inactive. Take `NC(=O)c1nc(-c2cccc(-c3cc(F)ccc3OCC(F)(F)C(F)(F)F)c2)n[nH]1`: the concentration at half-maximal activity (AC50) is 28.1 µM (active). As for `O=C(Nc1ccc(Cl)cc1)Nc1ccc(Cl)c(Cl)c1`, the molecule was classed as inactive. For `Clc1ccccc1C(c1ccccc1)(c1ccccc1)n1ccnc1`, the half-maximal activity concentration (AC50) was 24.8 µM (active). Take `c1ccc2n[nH]nc2c1`: the molecule was called inactive. As for `CN(C[C@@H](CC[N+]12CCC(C3CCCCC3)(CC1)CC2)c1ccc(Cl)c(Cl)c1)C(=O)c1cc(C(F)(F)F)cc(C(F)(F)F)c1`, the result was inactive. Regarding `CO[C@H]1/C=C/O[C@@]2(C)Oc3c(C)c(O)c4c(O)c(c(/C=N/N5CCN(C)CC5)c(O)c4c3C2=O)NC(=O)/C(C)=C\C=C\[C@H](C)[C@H](O)[C@@H](C)[C@@H](O)[C@@H](C)[C@H](OC(C)=O)[C@@H]1C`, the molecule was classed as inactive. Consider `O=C(OCCCCCCOC(=O)c1ccccc1)c1ccccc1`, for which the result was inactive. Consider `CCN(Cc1cccnc1)C(=O)c1cccc(Cl)c1[C@]1(C)C(=O)N(Cc2ccc(OC)cc2OC)c2ccc(Cl)cc21`, for which the molecule was classed as inactive. The same measure, in the same setting: the value for `CCOC(=O)O[C@H](C)OC(=O)c1ccc2c(c1)cc(C(=O)NC1CCN(C(C)C)CC1)n2Cc1cc(-c2ccc(Cl)s2)on1` was “inactive”; that for `CN1C(=O)CC[C@H]1c1cccnc1` was “inactive”; that for `CCCCCCCCN(C)CCCCCCCC` was “inactive”. Still for that read-out and setting: the value for `Cc1cccc2ccccc12` was “inactive”; that for `Oc1ccc2ccccc2c1` was “inactive”. The same measure, in the same setting: the value for `O=C(O)c1ccccc1C(=O)OCc1ccccc1` was “inactive”; that for `CCCCCCCCCCCO` was “inactive”. Take `O=C1c2ccccc2C(=O)N1CCc1noc(-c2ccc(CN3CCCCCC3)s2)n1`: the outcome was inactive.

Regarding `CC[C@@H]1C[C@H](N(Cc2cc(C(F)(F)F)cc(C(F)(F)F)c2)C(C)=O)c2cc(C(F)(F)F)ccc2N1C(=O)OC(C)C`, the result was inactive. The same measure, in the same setting: the value for `Cc1ncc(CO)c(CO)c1O` was “inactive”.

On to `OC12N=C(c3ccccc3)SC1Cc1cc(Cl)ccc12` (stereo not given), for which the AC50 was 45.8 µM (active). The same measure, in the same setting: the value for `CN1C(=O)N(c2ccccc2Br)Cc2cnc(Nc3ccc4c(c3)OCC(CO)O4)nc21` (stereo not given) was 2.66 µM (active). On to `O=c1c(-c2ccc(O)cc2)coc2cc(O)cc(O)c12`, for which the call was inactive.

With `O=C1CCC(C2CCCCC2)CC1`, the molecule was classed as inactive. Still for that read-out and setting: the value for `NCc1cccc(C2CCN(C(=O)c3ccc(C#Cc4ccccc4F)o3)CC2)c1` was “inactive”.

On to `COc1cccc([C@H](O)C2CCN(CCc3ccc(F)cc3)CC2)c1OC`, for which the AC50 was 38.7 µM (active).

For the molecule `CC(C)(C)c1cc(/C=C2\SC(N)=NC2=O)cc(C(C)(C)C)c1O`, the outcome was inactive.

For the molecule `O=c1[nH]sc2ccccc12`, the result was inactive. Still for that read-out and setting: the value for `CCCCCCCCOC(=O)c1cc(O)c(O)c(O)c1` was “inactive”. The same measure, in the same setting: the value for `Cc1cn([C@H]2C[C@H](N=[N+]=[N-])[C@@H](CO)O2)c(=O)[nH]c1=O` was “inactive”; that for `COCC(C)OCC(C)OCC(C)O` (stereo not given) was “inactive”. Same read-out and setting: the value for `CCCCCCCCCCCC[N+](C)(C)C` was “inactive”; that for `CC1=CC(=O)/C(=C(/C)O)C(=O)O1` was “inactive”; that for `CCCCOC(=O)CC(CC(=O)OCCCC)(OC(C)=O)C(=O)OCCCC` was “inactive”.

Source of the values: PubChem BioAssay (EPA / NIEHS).
